Data reported in article PMC7819943, “Rice protein-binding microarrays: a tool to detect cis-acting elements near promoter regions in rice”.
The full ranking holds about 68,000 sequences; the median of “fluorescence intensity (a.u.)” is about 9,100, and the highest 2% start at about 16,000. The sample as a whole holds a higher share of the highest values than the screen did.

Target: OsWRKY34 (Oryza sativa, UniProt Q0JBA9 1-250)
Experiment: protein-binding microarray (RPBM); PBS, 2% BSA, 51.3 ng/ul salmon testes DNA, 50 uM zinc acetate, 200 nM TF, 25 C, 1 h; high values mean tight binding
Details: protein: recombinant; tags: N-terminal polyhistidine and DsRed monomer fusion (pET32a); label: CyDye5-dUTP incorporated in the synthesized complementary strand; 3' TTTTT single-stranded linker to array surface; dsDNA, one strand shown
Procedure, shortened: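 The binding signal for each feature is its fluorescence intensity in arbitrary units. An Axon 4000B scanner was used to read a custom Agilent array that had been made double-stranded with Cy5-dUTP primer extension, blocked with 2% BSA, incubated at 25 °C for 1 h with 200 nM protein in PBS, 2% BSA, salmon testes DNA and 50 µM zinc acetate, and washed. The protein was an N-terminal polyhistidine–DsRed transcription factor fusion from E. coli BL21-CodonPlus, purified on Ni–NTA.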

Sequence of OsWRKY34 (Q0JBA9 entry or part of it): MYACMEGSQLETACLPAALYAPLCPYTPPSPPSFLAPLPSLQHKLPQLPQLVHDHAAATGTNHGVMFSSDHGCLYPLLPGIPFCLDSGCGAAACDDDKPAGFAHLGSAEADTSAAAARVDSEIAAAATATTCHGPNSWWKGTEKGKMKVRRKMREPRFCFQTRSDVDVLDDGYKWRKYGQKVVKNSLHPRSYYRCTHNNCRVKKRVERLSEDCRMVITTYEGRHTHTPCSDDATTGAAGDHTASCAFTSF

| Sequence | binding signal |
| --- | --- |
| CAGACACATACCTTTCATGCTTCAACTTTTGTATGTTTGTCGGAGTCACCTAGTGCAG | 8170 fluorescence intensity (a.u.) |
| CACTCGTTTTCAGATCATTTTCCATGGCGCCATGGCGCCTCGGAGTCACCTAGTGCAG | 8500 fluorescence intensity (a.u.) |
| ACTTTTTAACCAACGTTTGACCATTCGTCTTATTCAAATTCGGAGTCACCTAGTGCAG | 10600 fluorescence intensity (a.u.) |
| CCTCATCACAAAATGTTTGACGCTGTTGACTTTTTTAAAACGGAGTCACCTAGTGCAG | 15900 fluorescence intensity (a.u.) |
| AACATTGATGAGAATTGAAATCATTTCGTTGCTCTAATCTCGGAGTCACCTAGTGCAG | 8340 fluorescence intensity (a.u.) |
| TAGTCTTTGTCGTTTCCATGTATAACTCTATTTATCTTTCCGGAGTCACCTAGTGCAG | 12400 fluorescence intensity (a.u.) |
| AATGTTTGGGTTCGAATTTAGTGGGTGGGTTTGGAGTTTGCGGAGTCACCTAGTGCAG | 12800 fluorescence intensity (a.u.) |
| ATGTCATGTCATGTCGCATATCTCCCATGTCTTGGCACGACGGAGTCACCTAGTGCAG | 9540 fluorescence intensity (a.u.) |
| TCCTGTTTAAAGTTTTTTTTTGTGATTTTTAGATAAAAAACGGAGTCACCTAGTGCAG | 9030 fluorescence intensity (a.u.) |
| CTCTCTCTCTCTCTCTCTCTCTCTCTCTTCGCCGCGCGGCCGGAGTCACCTAGTGCAG | 18300 fluorescence intensity (a.u.) |
| GTTAACTTTTGGTAGTTGCAGGGGTTCTATAGGTGGGCAGCGGAGTCACCTAGTGCAG | 8640 fluorescence intensity (a.u.) |
| GACCATTATGTTAACTTGGATTAGGGGTAGGCTAGAGATTCGGAGTCACCTAGTGCAG | 11000 fluorescence intensity (a.u.) |
| CTTGGGGAAGGCGGCGGGTGTCGGGGAGGGCGAGGGTATCCGGAGTCACCTAGTGCAG | 18000 fluorescence intensity (a.u.) |
| AATCTAACATGGATTTGCGCACACACTTGTCGTAACGTACCGGAGTCACCTAGTGCAG | 9480 fluorescence intensity (a.u.) |
| TTTCTCCGTCGTCTTCCTCTACTGGTTCTATGTCTTCTCACGGAGTCACCTAGTGCAG | 18800 fluorescence intensity (a.u.) |
| TTTGTCCTGGGCTTCTTTCGGCCCAATCTCTCTCCCGTCGCGGAGTCACCTAGTGCAG | 11100 fluorescence intensity (a.u.) |
| AATAGCCTCGTCCCTGTAAACTCCCAATCCCTTTTTAAAACGGAGTCACCTAGTGCAG | 8420 fluorescence intensity (a.u.) |
| GGCCTCCTTCATCACGCCCTGGATCTCACTGACTAAAAACCGGAGTCACCTAGTGCAG | 8030 fluorescence intensity (a.u.) |
| TATGAAGTTGATTTTGTGGATTTTTTCATCGTGATTTATTCGGAGTCACCTAGTGCAG | 8890 fluorescence intensity (a.u.) |
| TAACTTCTCAACTTTTTCACCATCTAAACACAGTCTTCATCGGAGTCACCTAGTGCAG | 8400 fluorescence intensity (a.u.) |
| ATCCGTTTTATATTATAAATCATTTGACTTTTTCTATTAGCGGAGTCACCTAGTGCAG | 8510 fluorescence intensity (a.u.) |
| ATCACACGCTGCACCTCTCCCGCGCCCACCAGTCCACTCACGGAGTCACCTAGTGCAG | 18500 fluorescence intensity (a.u.) |
| TTTCAGAGCTATTTGGCCTTTAATACACTTTCCTATTAAGCGGAGTCACCTAGTGCAG | 8710 fluorescence intensity (a.u.) |

| Sequence | binding signal |
| --- | --- |
| GTACGCAACTTGTCCGCAGCCGCGACCCCGACCCGACCCGCGGAGTCACCTAGTGCAG | 8200 fluorescence intensity (a.u.) |
| ACAGGGCTTGGAATAGGTTGGTGTACAGGGCGGTAGCTTACGGAGTCACCTAGTGCAG | 8670 fluorescence intensity (a.u.) |
| GGGTGTTATGAGTTGTGTTTGCTGTAGCTTGTCAGCTGTTCGGAGTCACCTAGTGCAG | 10600 fluorescence intensity (a.u.) |
| GTAATGGCATATTTGCAATTATCCCTTTGTTTATTTATTTCGGAGTCACCTAGTGCAG | 8510 fluorescence intensity (a.u.) |
| TGGCGCGTGGGAGGGTCAGCCTAGGGCGTCGGAGGGGCGGCGGAGTCACCTAGTGCAG | 13400 fluorescence intensity (a.u.) |
| TGTTTTGGACTTTTTGGTCAACGGCCCATCAAAGCAAGCCCGGAGTCACCTAGTGCAG | 13000 fluorescence intensity (a.u.) |
| AACTTGGTGGGTTTGGTTTTGCTCTTTCTGTTGACCAAGCCGGAGTCACCTAGTGCAG | 12000 fluorescence intensity (a.u.) |
| TGTGGATGAGTGTGTGTGTGTGGAGATCAGTGGGAGACCACGGAGTCACCTAGTGCAG | 8170 fluorescence intensity (a.u.) |
| CACCGTTGACTTTTTCTCACATGTTTGACCATTCGTCTTACGGAGTCACCTAGTGCAG | 48400 fluorescence intensity (a.u.) |
| TGGTTCTTTGATCTTTTAATTTTGTTTGTTTGTTTGTTTTCGGAGTCACCTAGTGCAG | 12800 fluorescence intensity (a.u.) |
| GTATGACTTCTCCGTTTTTATATTTGCACTAATTTTTTAACGGAGTCACCTAGTGCAG | 11200 fluorescence intensity (a.u.) |
| CCTATATCATCCTTTGATAAGATCGACTGTTTGCTATTTACGGAGTCACCTAGTGCAG | 9940 fluorescence intensity (a.u.) |
| TCTGCATGATTCCTTGGTTTCTTTTTTTACACATTTACTTCGGAGTCACCTAGTGCAG | 10500 fluorescence intensity (a.u.) |
| TTTATACTCCTTCTGTTTCATATTATTTTTTTCTACTAGTCGGAGTCACCTAGTGCAG | 8860 fluorescence intensity (a.u.) |
| GGGGTGGGGTGGAGAGGGTGAAGCGGCGACGGTGACGATGCGGAGTCACCTAGTGCAG | 9870 fluorescence intensity (a.u.) |
| TTTTGCTACAGTGCTCGGATATATCTGGGACGTCCATTTTCGGAGTCACCTAGTGCAG | 10200 fluorescence intensity (a.u.) |
| ACCTACTCACAATCACAGAATCACATCATAACATTATTGTCGGAGTCACCTAGTGCAG | 9160 fluorescence intensity (a.u.) |
| CATTTTTTTAGCTTGTTCTTCCTTGTGTCACAAACATTTCCGGAGTCACCTAGTGCAG | 11300 fluorescence intensity (a.u.) |
| TTCTTCATTATCTCTATTTGTGGTGCTATTGGTTTATTTTCGGAGTCACCTAGTGCAG | 8980 fluorescence intensity (a.u.) |
| CTTCGGTGTACTTTTTTCTTTTCTAGTTCCTGGTTCTAATCGGAGTCACCTAGTGCAG | 18000 fluorescence intensity (a.u.) |
| AATGATGTTGTTGACTTTTAAAATAACGTATGGCCGTTCACGGAGTCACCTAGTGCAG | 8770 fluorescence intensity (a.u.) |
| GAACGGTCAAACATGTGTTAAAAAGTCAACGGTGTTAAACCGGAGTCACCTAGTGCAG | 9470 fluorescence intensity (a.u.) |
